Reference: the supplement of paper PMC12645437, “Orthogonal IMiD-Degron Pairs Induce Selective Protein Degradation in Cells” (ACS Chemical Biology, 2025)
In all, about 8,300 sequences were measured (“log2 fold change of degron read counts, EGFP-low vs EGFP+ sorted cells (limma voom), compound-induced degradation”: median about -1.1, highest 2% from about 3.2 on). For the sample, the highest values were picked, then their nearest neighbours and some sequences at random.

Target: T1, CRBN, Q96SW2
T1 chain: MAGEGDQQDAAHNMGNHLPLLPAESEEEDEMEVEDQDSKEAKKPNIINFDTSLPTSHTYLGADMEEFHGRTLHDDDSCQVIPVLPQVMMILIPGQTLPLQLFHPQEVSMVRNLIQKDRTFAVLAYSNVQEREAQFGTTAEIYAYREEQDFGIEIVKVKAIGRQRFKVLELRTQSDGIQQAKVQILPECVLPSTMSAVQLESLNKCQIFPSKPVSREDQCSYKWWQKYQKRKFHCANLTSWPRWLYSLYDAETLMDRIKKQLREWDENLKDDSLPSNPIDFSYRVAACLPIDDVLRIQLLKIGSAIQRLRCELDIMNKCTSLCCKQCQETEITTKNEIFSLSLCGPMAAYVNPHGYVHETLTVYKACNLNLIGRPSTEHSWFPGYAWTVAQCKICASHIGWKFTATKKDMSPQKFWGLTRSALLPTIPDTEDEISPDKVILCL
Experiment: log2 fold change of degron read counts, EGFP-low vs EGFP+ sorted cells (limma voom), compound-induced degradation; higher = more compound-induced degradation of the degron-EGFP fusion; degrons are variants of IKZF1/3 zinc finger 2; compound dose not given here
Settings: Jurkat, 18 h

[1] = compound: compound 19 (5-tert-butyl-thalidomide)
[2] = compound: compound 22 (5-morpholino-thalidomide)
[3] = compound: compound 33 (diphenyl IMiD analogue)
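Note: pooled lentiviral library of zinc finger degron-EGFP fusions in mCherry-positive Jurkat cells, FACS-sorted after compound exposure, with degron abundance counted by next-generation sequencing.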

B1: 46L_47H_49N_50Q_52G_53F_54W_55C_67L_, Q9UKT9 (peptide)
chain: LHCNQCGFWCTQKGNLLRHIKL
log2 fold change of degron read counts [1]: -0.827 | log2 fold change of degron read counts [2]: -1.3 | log2 fold change of degron read counts [3]: -1.08 | log2 fold change of degron read counts (compound: thalidomide): -0.88

B2: 46F_47R_49P_50I_52G_53H_54H_55F_67L_, Q9UKT9 (peptide)
chain: FRCPICGHHFTQKGNLLRHIKL
log2 fold change of degron read counts [1]: -2.39 | log2 fold change of degron read counts [2]: -2.52 | log2 fold change of degron read counts [3]: -1.52 | log2 fold change of degron read counts (compound: thalidomide): -1.56

B3: 46F_47K_49E_50I_52G_53A_54N_55F_67L_, Q9UKT9 (peptide)
chain: FKCEICGANFTQKGNLLRHIKL
log2 fold change of degron read counts [1]: -1.06 | log2 fold change of degron read counts [2]: -1.95 | log2 fold change of degron read counts [3]: -2.41 | log2 fold change of degron read counts (compound: thalidomide): -0.806

B4: 46F_47Y_49E_50I_52G_53A_54N_55F_67L_, Q9UKT9 (peptide)
chain: FYCEICGANFTQKGNLLRHIKL
log2 fold change of degron read counts [1]: 3.74 | log2 fold change of degron read counts [2]: 3.68 | log2 fold change of degron read counts [3]: 2.63 | log2 fold change of degron read counts (compound: thalidomide): 1.54

B5: 46F_47T_49E_50I_52G_53A_54N_55F_67L_, Q9UKT9 (peptide)
chain: FTCEICGANFTQKGNLLRHIKL
log2 fold change of degron read counts [1]: 0.227 | log2 fold change of degron read counts [2]: 1.78 | log2 fold change of degron read counts [3]: 1.46 | log2 fold change of degron read counts (compound: thalidomide): 2.43

B6: 46F_47A_49E_50I_52G_53A_54N_55F_67L_, Q9UKT9 (peptide)
chain: FACEICGANFTQKGNLLRHIKL
log2 fold change of degron read counts [1]: 2.93 | log2 fold change of degron read counts [2]: 1.89 | log2 fold change of degron read counts [3]: 1.07 | log2 fold change of degron read counts (compound: thalidomide): 0.575

B7: 46F_47W_49E_50I_52G_53A_54N_55F_67L_, Q9UKT9 (peptide)
chain: FWCEICGANFTQKGNLLRHIKL
log2 fold change of degron read counts [1]: 3.41 | log2 fold change of degron read counts [2]: 3.78 | log2 fold change of degron read counts [3]: 2.28 | log2 fold change of degron read counts (compound: thalidomide): 1.57

B8: 46F_47N_49E_50I_52G_53A_54N_55F_67L_, Q9UKT9 (peptide)
chain: FNCEICGANFTQKGNLLRHIKL
log2 fold change of degron read counts [1]: 2.42 | log2 fold change of degron read counts [2]: 0.457 | log2 fold change of degron read counts [3]: -0.158 | log2 fold change of degron read counts (compound: thalidomide): -0.463

B9: 46F_47S_49E_50I_52G_53A_54N_55F_67L_, Q9UKT9 (peptide)
chain: FSCEICGANFTQKGNLLRHIKL
log2 fold change of degron read counts [1]: 2.11 | log2 fold change of degron read counts [2]: 1.59 | log2 fold change of degron read counts [3]: 1.31 | log2 fold change of degron read counts (compound: thalidomide): 0.441

B10: 46F_47F_49E_50I_52G_53A_54N_55F_67L_, Q9UKT9 (peptide)
chain: FFCEICGANFTQKGNLLRHIKL
log2 fold change of degron read counts [1]: 3.08 | log2 fold change of degron read counts [2]: 3.63 | log2 fold change of degron read counts [3]: 1.75 | log2 fold change of degron read counts (compound: thalidomide): 1.6

B11: 46F_47G_49E_50I_52G_53A_54N_55F_67L_, Q9UKT9 (peptide)
chain: FGCEICGANFTQKGNLLRHIKL
log2 fold change of degron read counts [1]: 1.01 | log2 fold change of degron read counts [2]: 0.765 | log2 fold change of degron read counts [3]: 1.12 | log2 fold change of degron read counts (compound: thalidomide): 0.771

B12: 46F_47E_49E_50I_52G_53A_54N_55F_67L_, Q9UKT9 (peptide)
chain: FECEICGANFTQKGNLLRHIKL
log2 fold change of degron read counts [1]: 0.0673 | log2 fold change of degron read counts [2]: -1.05 | log2 fold change of degron read counts [3]: 2.35 | log2 fold change of degron read counts (compound: thalidomide): 2.43

B13: 46F_47Q_49E_50I_52G_53A_54N_55F_67L_, Q9UKT9 (peptide)
chain: FQCEICGANFTQKGNLLRHIKL
log2 fold change of degron read counts [1]: 0.735 | log2 fold change of degron read counts [2]: 1.47 | log2 fold change of degron read counts [3]: 1.94 | log2 fold change of degron read counts (compound: thalidomide): 3.59

B14: 46F_47L_49E_50I_52G_53A_54N_55F_67L_, Q9UKT9 (peptide)
chain: FLCEICGANFTQKGNLLRHIKL
log2 fold change of degron read counts [1]: 0.58 | log2 fold change of degron read counts [2]: -0.667 | log2 fold change of degron read counts [3]: 1.21 | log2 fold change of degron read counts (compound: thalidomide): 1.75

B15: 46F_47C_49E_50Q_52G_53A_54M_55F_67L_, Q9UKT9 (peptide)
chain: FCCEQCGAMFTQKGNLLRHIKL
log2 fold change of degron read counts [1]: -1.3 | log2 fold change of degron read counts [2]: -2.03 | log2 fold change of degron read counts [3]: -0.276 | log2 fold change of degron read counts (compound: thalidomide): -1.41

B16: 46F_47H_49N_50V_52G_53A_54R_55F_67L_, Q9UKT9 (peptide)
chain: FHCNVCGARFTQKGNLLRHIKL
log2 fold change of degron read counts [1]: 0.139 | log2 fold change of degron read counts [2]: -0.199 | log2 fold change of degron read counts [3]: -0.986 | log2 fold change of degron read counts (compound: thalidomide): -1.05

B17: 46L_47N_49P_50I_52G_53F_54L_55C_67L_, Q9UKT9 (peptide)
chain: LNCPICGFLCTQKGNLLRHIKL
log2 fold change of degron read counts [1]: -0.106 | log2 fold change of degron read counts [2]: 0.152 | log2 fold change of degron read counts [3]: 0.208 | log2 fold change of degron read counts (compound: thalidomide): 0.391

B18: 46F_47Q_49S_50V_52G_53H_54D_55F_67L_, Q9UKT9 (peptide)
chain: FQCSVCGHDFTQKGNLLRHIKL
log2 fold change of degron read counts [1]: -3.43 | log2 fold change of degron read counts [2]: -3.8 | log2 fold change of degron read counts [3]: -3.18 | log2 fold change of degron read counts (compound: thalidomide): -3.17

B19: 46F_47I_49N_50Q_52G_53H_54F_55F_67L_, Q9UKT9 (peptide)
chain: FICNQCGHFFTQKGNLLRHIKL
log2 fold change of degron read counts [1]: -2.52 | log2 fold change of degron read counts [2]: -2.59 | log2 fold change of degron read counts [3]: -2.06 | log2 fold change of degron read counts (compound: thalidomide): -2.52

B20: 46F_47K_49E_50I_52G_53H_54F_55F_67L_, Q9UKT9 (peptide)
chain: FKCEICGHFFTQKGNLLRHIKL
log2 fold change of degron read counts [1]: -2.55 | log2 fold change of degron read counts [2]: -2.68 | log2 fold change of degron read counts [3]: -2.97 | log2 fold change of degron read counts (compound: thalidomide): -2.85

B21: 46F_47Q_49N_50V_52G_53A_54C_55F_67L_, Q9UKT9 (peptide)
chain: FQCNVCGACFTQKGNLLRHIKL
log2 fold change of degron read counts [1]: -1.23 | log2 fold change of degron read counts [2]: 0.797 | log2 fold change of degron read counts [3]: 0.868 | log2 fold change of degron read counts (compound: thalidomide): 3.21

B22: 46L_47R_49P_50I_52G_53F_54K_55C_67L_, Q9UKT9 (peptide)
chain: LRCPICGFKCTQKGNLLRHIKL
log2 fold change of degron read counts [1]: -0.023 | log2 fold change of degron read counts [2]: -0.151 | log2 fold change of degron read counts [3]: 0.993 | log2 fold change of degron read counts (compound: thalidomide): 1.4

B23: 46L_47S_49P_50I_52G_53F_54K_55C_67L_, Q9UKT9 (peptide)
chain: LSCPICGFKCTQKGNLLRHIKL
log2 fold change of degron read counts [1]: 2.15 | log2 fold change of degron read counts [2]: 1.87 | log2 fold change of degron read counts [3]: 0.118 | log2 fold change of degron read counts (compound: thalidomide): 1.77

B24: 46L_47F_49P_50I_52G_53F_54K_55C_67L_, Q9UKT9 (peptide)
chain: LFCPICGFKCTQKGNLLRHIKL
log2 fold change of degron read counts [1]: 2.81 | log2 fold change of degron read counts [2]: 2.98 | log2 fold change of degron read counts [3]: 1.2 | log2 fold change of degron read counts (compound: thalidomide): 1.42

B25: 46L_47D_49P_50I_52G_53F_54K_55C_67L_, Q9UKT9 (peptide)
chain: LDCPICGFKCTQKGNLLRHIKL
log2 fold change of degron read counts [1]: 0.605 | log2 fold change of degron read counts [2]: 0.0419 | log2 fold change of degron read counts [3]: -0.53 | log2 fold change of degron read counts (compound: thalidomide): 2.02

B26: 46L_47G_49P_50I_52G_53F_54K_55C_67L_, Q9UKT9 (peptide)
chain: LGCPICGFKCTQKGNLLRHIKL
log2 fold change of degron read counts [1]: 3.67 | log2 fold change of degron read counts [2]: 1.98 | log2 fold change of degron read counts [3]: -0.000486 | log2 fold change of degron read counts (compound: thalidomide): 1.27

B27: 46L_47Q_49P_50I_52G_53F_54K_55C_67L_, Q9UKT9 (peptide)
chain: LQCPICGFKCTQKGNLLRHIKL
log2 fold change of degron read counts [1]: 0.793 | log2 fold change of degron read counts [2]: 2.43 | log2 fold change of degron read counts [3]: 0.554 | log2 fold change of degron read counts (compound: thalidomide): 3.4

B28: 46L_47H_49P_50I_52G_53F_54K_55C_67L_, Q9UKT9 (peptide)
chain: LHCPICGFKCTQKGNLLRHIKL
log2 fold change of degron read counts [1]: 2.19 | log2 fold change of degron read counts [2]: 2.18 | log2 fold change of degron read counts [3]: 1.15 | log2 fold change of degron read counts (compound: thalidomide): 1.4

B29: 46L_47E_49P_50I_52G_53F_54K_55C_67L_, Q9UKT9 (peptide)
chain: LECPICGFKCTQKGNLLRHIKL
log2 fold change of degron read counts [1]: 0.756 | log2 fold change of degron read counts [2]: -0.257 | log2 fold change of degron read counts [3]: 0.961 | log2 fold change of degron read counts (compound: thalidomide): 3.26

B30: 46L_47V_49P_50I_52G_53F_54K_55C_67L_, Q9UKT9 (peptide)
chain: LVCPICGFKCTQKGNLLRHIKL
log2 fold change of degron read counts [1]: 0.655 | log2 fold change of degron read counts [2]: 2.13 | log2 fold change of degron read counts [3]: 0.489 | log2 fold change of degron read counts (compound: thalidomide): 2.78
